# From PubChem
# ALDH1A1 block = ALDH1A1 (human) enzyme inhibition; Purified ALDH1A1, NADH fluorescence, propionaldehyde substrate; Potency, µM (titrated, usually from 75.3 µM), without a hit: at the highest dose activity, negative = inhibition, actives largely listed as inhibitors; 220,000 compounds, 7.3% hits; AID 1030;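 further: potency means the concentration at half of the fitted maximal effect; plate controls were no enzyme wells and a reference inhibitor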
# Target sequence (P00352 whole entry, looked up): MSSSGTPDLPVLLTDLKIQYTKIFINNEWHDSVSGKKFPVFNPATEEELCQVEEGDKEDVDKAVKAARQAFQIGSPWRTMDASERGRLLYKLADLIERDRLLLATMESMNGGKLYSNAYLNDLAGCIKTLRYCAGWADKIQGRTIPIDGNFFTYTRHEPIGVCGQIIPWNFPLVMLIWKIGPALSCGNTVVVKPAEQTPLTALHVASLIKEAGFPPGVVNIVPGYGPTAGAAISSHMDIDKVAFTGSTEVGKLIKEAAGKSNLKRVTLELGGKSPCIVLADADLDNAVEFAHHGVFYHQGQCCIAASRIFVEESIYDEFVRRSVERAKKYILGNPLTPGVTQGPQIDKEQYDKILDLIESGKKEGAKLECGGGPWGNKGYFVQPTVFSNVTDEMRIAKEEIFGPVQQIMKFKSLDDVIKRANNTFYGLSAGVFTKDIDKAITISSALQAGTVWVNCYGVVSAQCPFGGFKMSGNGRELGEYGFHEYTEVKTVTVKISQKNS
# KDM4E inh = JMJD2E (human) inhibition; 230,000 compounds, 1.6% hits; Potency, µM (highest dose often 57.1 µM), for the others: at the highest dose activity change, negative = inhibition, most hits filed as inhibitors; B2RXH2; JMJD2E catalytic domain, FDH-coupled NADH fluorescence (FDH is formaldehyde dehydrogenase);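 further: potency means the concentration at half of the fitted maximal effect; 0% = wells with enzyme and -100% = buffer wells without enzyme; nearly all actives have a fitted effect of over 50% in size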
# PNC inhibitor = blocks assembly of the perinucleolar compartment; PC3M PTB-GFP, PNC prevalence imaging, 16 h; hits give low values; activity change (PNC), negative = inhibition, % at 10 µM; 140,000 compounds, 3.1% hits; AID 2417;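 active means readout at or below -70, meaning at least 70% loss of cells showing the perinucleolar compartment, a nuclear body marking cancer cells; inconclusive means readout between -30 and a set limit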;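 further: plate controls were DMSO wells for no effect and camptothecin positive control wells for full effect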
#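 PC3M cells stably expressing PTB-GFP, 750–1000 cells/well, treated 16 h at 37 °C with compound (23 nl of library stock), in duplicate. After paraformaldehyde fixation and Hoechst stain, imaged at 20x; PNC prevalence scored by image analysis.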
# HPGD inh = inhibitors of human 15-hydroxyprostaglandin dehydrogenase (HPGD). 150,000 compounds, 4.3% hits. P15428. AID 894. Potency, µM, without a hit: at the top dose activity change, negative = inhibition, most hits filed as inhibitors. purified HPGD, NADH fluorescence kinetic, PGE2 substrate; further: potency means the concentration at half of the fitted maximal effect
#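 NADH formation kinetics: reaction with 30 uM PGE2 and 1 mM NAD+ (final), 20 nM enzyme, Tris-HCl pH 8 with Tween 20, after 15 min compound preincubation at room temperature. Fluorescence change, last versus first of five reads.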
# * marks the source's active call; other numbers are inactive results; ? = inconclusive; nt = no result shown; [ ] = remark or other dose. Most compounds without a hit are left out; they make up all but 11% or so of the library. Unless noted, the call rests on the fitted dose curve; in most records, active means well fitted inhibition curve with a large enough effect (not every such curve was filed as active); inconclusive means small, poorly fitted or top-dose-only effect, or another doubt; inactive means no such curve, though single readings can be large or run the other way. Unless noted, on the % scale 0 is the no-effect control and ±100 the full control effect.
SMILES,ALDH1A1 block,KDM4E inh,PNC inhibitor,HPGD inh
Cc1ccc(NC(=O)CSc2ncc3ccccn23)cc1C,3.2µM*,-3%,nt,nt
CCOC(=O)c1nn(-c2ccc(F)cc2)c(=O)c2c(N)scc12,15%,-8%,nt,nt
CCOC(=O)NC(NC(=S)Nc1ccc(OCC)cc1)C(Cl)(Cl)Cl (configuration not stated),7%,2%,31,-3%
COc1ccc(CN2CN=C(Nc3nc4ccccc4s3)NC2)cc1,3%,5%,-23,1%
COc1cccc(/C=N/NC(=O)c2cc3c(OC)cccc3[nH]2)c1OC,-2%,?,?,-27%
CCSS(=O)(=O)c1cccc2cccnc12,nt,3.2µM*,nt,nt
CCOC(=O)c1c(CC(C)C)csc1/N=C/C1C(=O)CC(C)(C)CC1=O,6.3µM*,-13%,nt,nt
CC1(C)CC(=O)C(C(C2=C(O)CC(C)(C)CC2=O)c2ccc(Br)s2)C(=O)C1 (configuration not stated),3.5µM*,20µM*,-1,1.4µM*
O=S(=O)(c1ccc(F)cc1)n1ccc2cccnc21,12%,1%,-100*,-6%
OCCCNc1nc(-c2ccc(Cl)cc2)nnc1-c1ccc(Br)cc1,6%,-7%,3,-8%
O=C(O)c1ccc(Cl)c(S(=O)(=O)Nc2ccc3cn[nH]c3c2)c1,22µM*,-3%,nt,nt
O=C(COc1cccnc1[N+](=O)[O-])Nc1ccc2c(c1)OC(F)(F)O2,3%,1%,28,-8%
COC(=O)c1cccc(-c2ccc(C(c3c(C)[nH][nH]c3=O)c3c(C)[nH][nH]c3=O)o2)c1,6.3µM*,8%,nt,nt
O=C(COC(=O)c1ccc(NS(=O)(=O)c2ccc3c(c2)OCCO3)cc1)NCC1CCCO1 (configuration not stated),-9%,1%,-92*,-22%
Cc1ccc(-n2nnnc2CCl)cc1,22µM*,5%,nt,nt
C=CCn1c(SCC(=O)c2ccc(Br)cc2)nnc1C(CC(C)C)NC(=O)c1cccs1 (configuration not stated),?,-9%,-5,-8%
O=C(Nc1ccc(N2C(=O)C3C4C=CC(C4)C3C2=O)cc1)Nc1nncs1 (configuration not stated),-3%,-8%,?,-21%
c1ccc(CC2CCN(C3=Nc4cccc5cccc3c45)CC2)cc1,14µM*,-11%,-2,-9%
O=C(Cc1cccs1)N(c1ccc(Br)cc1)C1C=CS(=O)(=O)C1 (configuration not stated),8%,12%,nt,nt
CCn1c(CNC(C)=O)nnc1SCC(=O)c1ccc(Br)cc1,15µM*,-10%,8,?
Cc1ccc(NCc2nnc(SCC#N)o2)c(C)c1,-15%,3%,-100*,-16%
COc1cc2[nH]c3c(Cl)ncnc3c2cc1OC,?,0%,-26,-13%
COc1ccc(S(=O)(=O)Nc2cc(C)c(O)cc2C(C)C)cc1,-8%,0%,-20,-18%
CC(C)C1C(C#N)=C(N)Oc2n[nH]c(-c3ccccc3)c21 (configuration not stated),3%,-15%,-26,-5%
CCN(CC)CCCNC(=O)C1c2ccccc2C(=O)N(CCOC)C1c1ccc(F)cc1 (configuration not stated),8%,7%,nt,nt
SMILES,ALDH1A1 block,KDM4E inh,PNC inhibitor,HPGD inh
CC1CCN(C(=O)c2cc(-c3ccc(Cl)c(Cl)c3)on2)CC1,?,-4%,216,14µM*
O=[N+]([O-])/C(=C\Nc1ccccc1Cl)S(=O)(=O)c1ccccc1,-99%,0%,-25,32µM*
CCCN1C2=C(C(=O)CC(C)(C)C2)C(c2ccc(F)cc2)C2=C1c1ccccc1C2=O (configuration not stated),?,-10%,50,35µM*
CCOC(=O)c1c(NC(=O)CSc2nc3nc(C)cc(C)n3n2)sc(CC)c1C,16%,?,?,-17%
CC(C)C(=O)NC(=S)Nc1ccccc1C(=O)Nc1ccccc1,-1%,-3%,94,-10%
CN(O)/C=N/C(=S)Nc1ccc(Cl)cc1Cl,1.6µM*,7%,nt,nt
Cc1sc2ncnc(N3CCC(C)CC3)c2c1C,3%,-8%,-13,22µM*
CCOc1ccc(N2C(=O)CC(Sc3n[nH]c(-c4ccccc4)n3)C2=O)cc1 (configuration not stated),0.45µM*,-21%,nt,nt
Cc1cc(/C=C2/C(=N)N3C(=NC2=O)SN=C3S(C)(=O)=O)c(C)n1-c1ccc(F)cc1,28µM*,32µM*,nt,nt
CC(C)Oc1ccc(OCCn2c(=S)[nH]c3c(N)ncnc32)cc1,10µM*,-23%,nt,nt
Cc1ccc2nc(Cl)c3nnnn3c2c1,28µM*,?,nt,nt
CC(=O)OCC(=O)Nc1ccc(Br)c(C)c1,20%,15%,nt,nt
COCCN=C1Sc2nc3ccc(C)cc3cc2CN1Cc1cccs1,-14%,-28%,nt,nt
CCOC(=O)C(C)Sc1nc2c(c(=O)[nH]c(=O)n2C)n1Cc1ccc(Cl)cc1 (configuration not stated),18µM*,-3%,9,?
CC(Sc1nnc2ccccn12)C(=O)Nc1ccc(Cl)cn1 (configuration not stated),15%,6%,22,-11%
CCCN1Cc2cccc(C(=O)NC(CC(=O)OCC)c3ccc(OCC)c(OC)c3)c2C1=O (configuration not stated),?,7%,nt,nt
COc1ccccc1N1CCN(/N=C/c2cccc(OC)c2OC)CC1,1%,-7%,nt,nt
C=CCSc1nc2c(c(=O)[nH]c(=O)n2C)n1C(C)C,3.2µM*,-4%,-8,18µM*
O=[N+]([O-])c1ccc(-c2ccc(/C=N/Nc3nc(NCc4ccccc4)nc(N4CCOCC4)n3)o2)cc1,?,-4%,nt,nt
CCc1cccc(CC)c1NC(=O)CSc1nc2ccc(N3C(=O)C4C5C=CC(C5)C4C3=O)cc2s1 (configuration not stated),?,2%,0,8.9µM*
O=C(COC(=O)c1ccccc1C(=O)c1ccc(Cl)cc1)NC(c1ccccc1)c1ccccc1,-1%,-9%,12,0%
COc1ccc(C(=O)N2CCC[C@@]3(CCN(Cc4ccc(C#N)cc4)C3)C2)cc1,?,nt,nt,16µM*
CCOc1cc2[nH]c(=S)n(CC3CCCN3CC)c(=O)c2cc1OCC (configuration not stated),?,-2%,12,-7%
CN1CCN(c2nc3ccccc3nc2C(C#N)C(=O)OC2CCCCC2)CC1 (configuration not stated),16µM*,-12%,-23,-10%
c1ccc2c(NC3CC3)nc(-c3ccoc3)nc2c1,-2%,nt,nt,nt
SMILES,ALDH1A1 block,KDM4E inh,PNC inhibitor,HPGD inh
CCOc1ccc(/C=C2\SC(=S)N(Nc3ccccc3)C2=O)cc1OC,3.2µM*,-6%,-18,-7%
CCCCNC(=O)c1ccc2nc(-c3ccco3)c(-c3ccco3)nc2c1,5µM*,?,?,25µM*
CCOC(=O)C1=C(O)C(=O)N(Cc2ccccc2)CC1,-5%,7%,nt,nt
CC1=NNC(=O)/C1=C\c1cn(-c2ccccc2)nc1-c1ccccc1,-9%,-18%,nt,nt
O=c1oc2ccc3ccccc3c2cc1-c1nnc(-c2ccccc2)o1,?,?,-12,?
COC(=O)[C@@]1(Cc2ccc(F)cc2)[C@H]2c3cc(C(=O)N4CCCC4)n(Cc4c(CO)[nH]cc(C)c4=O)c3C[C@H]2CN1C(=O)c1ccccc1,-6%,?,nt,-12%
